Assay results taken from ChEMBL document CHEMBL1157539, “Thousands of chemical starting points for antimalarial lead identification” (Nature, 2010).

Each compound was assayed on HepG2 (assay: GSK_TCMDC: Percent inhibition of human HepG2 cell line. Test compounds present at 10uM.).
Type: functional
With `CN(C)CCCNCc1ccc(-c2ccc(CNCCOc3ccccc3)cc2)cc1.O=C(O)C(F)(F)F` the Inhibition was 27%. For `CN(CCCCCN1CCC(NC(=O)Nc2ccc(Oc3ccccc3)cc2)C1)C(=O)/C=C/c1ccc(Cl)c(Cl)c1` (configuration not stated), the Inhibition was 50%. In the case of `CC(Nc1nc(Nc2ccc(F)cc2)nc(SCC(N)=O)n1)c1ccccc1` (configuration not stated), the Inhibition was 14%. For `O=C(NCCCCN1CCC(c2ccc3c(c2O)CCCC3)CC1)c1ccc(-c2ccc(Cl)cc2)cc1`, the Inhibition was 97%. For `O=C(Nc1ccc(Cl)c(C(F)(F)F)c1)N[C@H]1CCN(CCCCCNC(=O)C2CC2c2ccc(Cl)c(Cl)c2)C1` (some centres not stated), the Inhibition was 39%. For `CCC(=O)OC(CCN(CC)CC)(c1ccccc1)c1ccccc1`, the Inhibition was 30%. With `C(=N\Nc1nccc2sc(-c3ccccc3)cc12)/c1cccnc1` the Inhibition was 0%. With `Cl.Fc1ccc2ncc(Cl)c(CCN3CCC(NCc4cc5c(cn4)OCCO5)CC3)c2c1` the Inhibition was 24%. `Cc1cc2nc(-c3ccc(/C=C/C(=O)NC4CCN(Cc5ccccc5)CC4)cc3)[nH]c2cc1C` gave an Inhibition of 18%. With `O=C(O)C(F)(F)F.O=S(=O)(NCCN1CCCC1)c1ccc(-c2cccc(CNCc3ccc(F)cc3)c2)s1` the Inhibition was 48%. For `COc1ccc(C(=O)C2CCN(CCCCNC(=O)c3ccc(NC(=O)c4cc(Cl)cc(Cl)c4)cc3)CC2)cc1`, the Inhibition was 35%. In the case of `CN(Cc1ccc(-c2ccc(C(F)(F)F)cc2)cc1)C(=O)Cn1c(CCc2cccc(F)c2F)nc(=O)c2ccc(N3CCN(CCN4CCCCC4)CC3)nc21.O=C(O)C(O)C(O)C(=O)O`, the Inhibition was 100%.
